# Laboratory results reported in PubChem BioAssay (Tox21).
# “And” between values parts separate entries of the source, which are not always exact repeats. Identical values can stand only once. Results filed as inconclusive are left out. The source made the active and inactive calls. Unless noted, calls come from the whole dose curve; as a rule, active = well fitted curve in the direction sought with a large enough effect in the repeat runs; inconclusive = weak or mixed curves; inactive = no such curve, though single readings can be large; an effect the other way counts as inactive or inconclusive.
# Experiments:
# [1] = target: Aryl hydrocarbon receptor (Homo sapiens) (UniProt P35869); experiment: qHTS assay to identify small molecule that activate the aryl hydrocarbon receptor (AhR) signaling pathway (AID 743085); note: nearly all actives have a fitted effect of over 15% in size; note: potency is the fitted concentration of half-maximal effect;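 for activation: HG2L7.5c1 human HepG2 liver cells with stably integrated DRE-driven firefly reporter; series mostly up to about 70 µM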
# Aryl hydrocarbon receptor (Homo sapiens), sequence (P35869 whole entry, looked up): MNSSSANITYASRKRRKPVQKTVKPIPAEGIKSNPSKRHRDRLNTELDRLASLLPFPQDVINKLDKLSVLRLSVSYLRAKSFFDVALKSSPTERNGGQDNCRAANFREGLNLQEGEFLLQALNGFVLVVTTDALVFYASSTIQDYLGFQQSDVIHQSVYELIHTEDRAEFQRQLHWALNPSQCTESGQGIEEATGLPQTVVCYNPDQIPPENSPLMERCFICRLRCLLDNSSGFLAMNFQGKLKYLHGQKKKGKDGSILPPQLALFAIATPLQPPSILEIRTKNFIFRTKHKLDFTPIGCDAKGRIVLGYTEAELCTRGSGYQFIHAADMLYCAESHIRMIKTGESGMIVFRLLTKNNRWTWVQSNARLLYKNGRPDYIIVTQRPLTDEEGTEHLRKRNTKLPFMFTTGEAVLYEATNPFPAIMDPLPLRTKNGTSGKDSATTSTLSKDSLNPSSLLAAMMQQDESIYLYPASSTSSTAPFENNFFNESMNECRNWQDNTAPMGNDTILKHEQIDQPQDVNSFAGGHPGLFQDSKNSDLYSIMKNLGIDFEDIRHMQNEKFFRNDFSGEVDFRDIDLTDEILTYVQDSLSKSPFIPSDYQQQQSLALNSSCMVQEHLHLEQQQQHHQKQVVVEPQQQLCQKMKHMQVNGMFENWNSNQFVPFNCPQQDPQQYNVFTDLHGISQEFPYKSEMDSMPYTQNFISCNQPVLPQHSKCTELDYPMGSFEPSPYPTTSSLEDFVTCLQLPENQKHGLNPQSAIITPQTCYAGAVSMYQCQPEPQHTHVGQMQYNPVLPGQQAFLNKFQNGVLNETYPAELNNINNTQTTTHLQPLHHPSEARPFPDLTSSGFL
# Outline: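 Luminescence (ONE-Glo) from a dioxin-responsive-element luciferase reporter in HG2L7.5c1 HepG2 cells after 24 hr compound exposure at 37C; viability measured by CellTiter-Fluor fluorescence beforehand.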
# [2] = qHTS assay to identify small molecule that activate the aryl hydrocarbon receptor (AhR) signaling pathway - cell viability counter screen (AID 743086); note: nearly all actives have a fitted effect of over 45% in size; note: potency is the fitted concentration of half-maximal effect
# Outline: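 HepG2-AhR-luc (HG2L7.5c1) cells, 4000/well, treated 24 h at 37 C with compound; viability measured as CellTiter-Fluor fluorescence after 30 min in the same wells as the luciferase read.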
# [3] = qHTS assay to identify small molecule antagonists of the peroxisome proliferator-activated receptor gamma (PPARg) signaling pathway - cell viability counter screen (AID 743194); note: nearly all actives have a fitted effect of over 55% in size; note: potency is the fitted concentration of half-maximal effect
# Outline: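 Cytotoxicity counter screen in PPARg-bla HEK293H cells, same wells as reporter assay. Compounds plus 50 nM rosiglitazone (final) for 17 h at 37 C, then viability read by CellTiter-Glo luminescence.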
# [4] = qHTS assay for small molecule activators of the heat shock response signaling pathway - cell viability counter screen (AID 743209); note: nearly all actives have a fitted effect of over 50% in size; note: potency is the fitted concentration of half-maximal effect
# Outline: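 HSE-bla HeLa cells plated overnight, then exposed to Tox21 compounds (23 nL in DMSO) for 5 h at 37 C. After the bla reporter read, CellTiter-Glo was added in the same wells and luminescence read after 30 min at room temperature.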
# [5] = qHTS assay to identify small molecule agonists of the peroxisome proliferator-activated receptor delta (PPARd) signaling pathway - cell viability counter screen (AID 743211); note: potency is the fitted concentration of half-maximal effect; nearly all actives have a fitted effect of over 55% in size
# Outline: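 Viability was measured as CellTiter-Glo luminescence (30 min, room temperature) in the same wells as the beta-lactamase readout. GeneBLAzer PPARd UAS-bla HEK293H cells received compound after 5 h plating and were incubated 17 h at 37 C.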
# [6] = qHTS assay to identify small molecule antagonists of the peroxisome proliferator-activated receptor delta (PPARd) signaling pathway - cell viability counter screen (AID 743213); note: nearly all actives have a fitted effect of over 50% in size; note: potency is the fitted concentration of half-maximal effect
# Outline: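 Luminescence from CellTiter-Glo, added after the bla read and incubated 30 min at room temperature, gives viability of HEK293H PPARd-bla cells exposed to compounds for 17 h at 37 C with 300 nM L165041.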
# [7] = target: Bile acid receptor (Homo sapiens) (UniProt Q96RI1); experiment: qHTS assay to identify small molecule agonists of the farnesoid-X-receptor (FXR) signaling pathway (AID 743220; active = well fitted activation curve with a large enough effect in the signal ratio in the repeat runs, not every such curve was filed as active; the % refers to the signal ratio)
# Bile acid receptor (Homo sapiens), sequence (Q96RI1 whole entry, looked up): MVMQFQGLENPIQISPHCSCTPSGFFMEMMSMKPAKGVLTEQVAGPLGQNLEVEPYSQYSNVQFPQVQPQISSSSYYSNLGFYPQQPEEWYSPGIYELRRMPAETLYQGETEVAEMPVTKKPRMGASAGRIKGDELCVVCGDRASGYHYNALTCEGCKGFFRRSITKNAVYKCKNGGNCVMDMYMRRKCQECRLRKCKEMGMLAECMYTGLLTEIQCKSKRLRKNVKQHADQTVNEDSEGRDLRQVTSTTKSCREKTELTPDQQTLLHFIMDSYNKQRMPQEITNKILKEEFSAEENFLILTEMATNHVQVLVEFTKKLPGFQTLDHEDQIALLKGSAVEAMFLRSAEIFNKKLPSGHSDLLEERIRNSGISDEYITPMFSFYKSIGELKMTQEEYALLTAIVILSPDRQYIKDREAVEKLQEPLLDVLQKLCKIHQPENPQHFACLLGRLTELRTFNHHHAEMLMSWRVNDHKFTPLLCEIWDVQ
# Outline: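 Beta-lactamase reporter under UAS control in GeneBLAzer FXR HEK 293T cells (5000/well) measured with LiveBLAzer FRET substrate after 2 h at room temperature. Compound exposure lasted 16 h at 37C.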
# [8] = qHTS assay to identify small molecule antagonists of the farnesoid-X-receptor (FXR) signaling pathway - cell viability counter screen (AID 743221; active = well fitted cell-killing curve with a large enough effect in the repeat runs, not every such curve was filed as active; note: nearly all actives have a fitted effect of over 50% in size; note: potency is the fitted concentration of half-maximal effect)
# Outline: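 Cytotoxicity counter screen run in the FXR-bla reporter wells: HEK 293T cells exposed to compound with 50 uM (final) chenodeoxycholic acid for 16 h, 37 C, then viability measured by CellTiter-Glo luminescence after 30 min, room temperature.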
# [9] = qHTS assay for small molecule agonists of the antioxidant response element (ARE) signaling pathway - cell viability counter screen (AID 743203; calls by dose curve; note: nearly all actives have a fitted effect of over 55% in size; note: potency is the fitted concentration of half-maximal effect)
# Outline: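 ARE-bla HepG2 cells were plated, rested 5 h at 37C/5% CO2, then exposed to compounds in DMSO for 16 h. Viability was read as CellTiter-Glo luminescence after 30 min at room temperature, in the same wells as the ARE screen.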
# [10] = qHTS assay to identify small molecule agonists of the farnesoid-X-receptor (FXR) signaling pathway - cell viability counter screen (AID 743218); note: potency is the fitted concentration of half-maximal effect; nearly all actives have a fitted effect of over 45% in size
# Outline: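 FXR-UAS-bla HEK 293T cells exposed to compounds for 16 h at 37C. Cytotoxicity read in the same wells by CellTiter-Glo luminescence after 30 min at room temperature, following the beta-lactamase FRET read.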
# [11] = target: Vitamin D3 receptor (Homo sapiens) (UniProt P11473); experiment: qHTS assay to identify small molecule agonists of the vitamin D receptor (VDR) signaling pathway (AID 743222; calls by dose curve)
# Vitamin D3 receptor (Homo sapiens), sequence (P11473 whole entry, looked up): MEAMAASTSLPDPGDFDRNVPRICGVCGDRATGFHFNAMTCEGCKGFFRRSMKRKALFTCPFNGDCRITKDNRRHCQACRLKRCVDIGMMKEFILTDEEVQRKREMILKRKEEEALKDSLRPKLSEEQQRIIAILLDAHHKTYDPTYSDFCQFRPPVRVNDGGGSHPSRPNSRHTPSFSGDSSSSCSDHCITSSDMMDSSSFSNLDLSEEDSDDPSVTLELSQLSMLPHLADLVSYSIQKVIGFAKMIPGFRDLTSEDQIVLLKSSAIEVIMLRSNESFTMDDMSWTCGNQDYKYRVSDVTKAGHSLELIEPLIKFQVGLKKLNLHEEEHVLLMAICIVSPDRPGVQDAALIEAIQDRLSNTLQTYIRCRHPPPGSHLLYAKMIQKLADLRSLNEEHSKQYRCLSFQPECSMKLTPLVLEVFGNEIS
# Outline: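 VDR-bla cells plated 4 h at 37 C, then exposed to compounds for 16 h at 37 C. Beta-lactamase reporter activity measured by fluorescence after 2 h room-temperature loading with LiveBLAzer B/G FRET substrate.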
# [12] = target: Vitamin D3 receptor (Homo sapiens) (UniProt P11473); experiment: qHTS assay to identify small molecule antagonists of the vitamin D receptor (VDR) signaling pathway (AID 743223; active = well fitted inhibition curve with a large enough effect in the signal ratio in the repeat runs, not every such curve was filed as active; the % refers to the signal ratio; note: potency is the fitted concentration of half-maximal effect)
# Outline: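 Antagonist mode: compound added to VDR-bla cells alongside agonist 1alpha,25-dihydroxyvitamin D3 (3 nM final), incubation 16 h at 37C. Read-out is LiveBLAzer FRET fluorescence, 2 h at room temperature.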
# [13] = qHTS assay to identify small molecule agonists of the vitamin D receptor (VDR) signaling pathway - cell viability counter screen (AID 743224); note: nearly all actives have a fitted effect of over 50% in size; note: potency is the fitted concentration of half-maximal effect
# Outline: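 VDR-bla cells, 4 h after plating, exposed to compounds for 16 h at 37C; viability then read in the same wells as CellTiter-Glo luminescence after 30 min at room temperature, following the bla FRET read.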
# [14] = target: Peroxisome proliferator-activated receptor delta (Homo sapiens) (UniProt Q03181); experiment: qHTS assay to identify small molecule antagonists of the peroxisome proliferator-activated receptor delta (PPARd) signaling pathway (AID 743215; active = well fitted inhibition curve with a large enough effect in the signal ratio in the repeat runs, not every such curve was filed as active; the % refers to the signal ratio;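 note: cells stimulated with agonist L165041 at 300 nM final during compound exposure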; note: potency is the fitted concentration of half-maximal effect)
# Peroxisome proliferator-activated receptor delta (Homo sapiens), sequence (Q03181 whole entry, looked up): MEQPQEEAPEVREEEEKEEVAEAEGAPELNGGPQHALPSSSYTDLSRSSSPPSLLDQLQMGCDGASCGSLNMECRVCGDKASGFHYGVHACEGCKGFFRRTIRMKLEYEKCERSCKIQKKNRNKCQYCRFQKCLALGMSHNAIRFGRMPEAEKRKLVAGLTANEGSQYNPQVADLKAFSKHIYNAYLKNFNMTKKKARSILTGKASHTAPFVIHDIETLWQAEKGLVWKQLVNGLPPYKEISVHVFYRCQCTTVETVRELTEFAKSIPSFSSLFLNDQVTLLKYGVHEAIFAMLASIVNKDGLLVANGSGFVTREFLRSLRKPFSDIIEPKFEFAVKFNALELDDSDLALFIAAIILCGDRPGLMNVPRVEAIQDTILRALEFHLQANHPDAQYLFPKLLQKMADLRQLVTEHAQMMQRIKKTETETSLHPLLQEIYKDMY
# Outline: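 PPARd-bla HEK293H cells (UAS-bla reporter) preincubated 5 h, then given compound plus 300 nM final L165041 agonist for 17 h at 37 C. Beta-lactamase activity read by LiveBLAzer B/G FRET substrate fluorescence after 2 h at room temperature.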
# [15] = qHTS assay for small molecule agonists of the antioxidant response element (ARE) signaling pathway (AID 743202; active = well fitted activation curve with a large enough effect in the signal ratio in the repeat runs, not every such curve was filed as active; the % refers to the signal ratio; note: potency is the fitted concentration of half-maximal effect)
# Outline: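 Agonist mode reporter screen: HepG2 cells with ARE-controlled beta-lactamase are incubated with test compounds for 16 h at 37 C, and beta-lactamase activity is measured as fluorescence of cleaved B/G FRET substrate.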
# [16] = target: Peroxisome proliferator-activated receptor delta (Homo sapiens) (UniProt Q03181); experiment: qHTS assay to identify small molecule agonists of the peroxisome proliferator-activated receptor delta (PPARd) signaling pathway (AID 743212; calls by dose curve)
# Outline: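 Quantitative high-throughput agonist screen in a HEK293H beta-lactamase reporter line under UAS control. Compounds in DMSO, at 37 C. Fluorescence read after 2 h with FRET substrate at room temperature.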
# [17] = target: Bile acid receptor (Homo sapiens) (UniProt Q96RI1); experiment: qHTS assay to identify small molecule antagonists of the farnesoid-X-receptor (FXR) signaling pathway (AID 743217; active = well fitted inhibition curve with a large enough effect in the signal ratio in the repeat runs, not every such curve was filed as active; the % refers to the signal ratio)
# Outline: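 FXR-UAS-bla HEK 293T cells (beta-lactamase reporter) given compound plus chenodeoxycholic acid (50 uM final), 16 h at 37C. LiveBLAzer B/G FRET substrate added for 2 h at room temperature; fluorescence read.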
# [18] = qHTS assay for small molecule activators of the heat shock response signaling pathway (AID 743210; active = well fitted activation curve with a large enough effect in the signal ratio in the repeat runs, with a control signal flat, not every such curve was filed as active; the % refers to the signal ratio;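 note: HeLa cells with beta-lactamase reporter driven by heat shock elements; series mostly up to about 63 µM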)
# Outline: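 Quantitative high-throughput format using an engineered HeLa line in which heat shock response elements drive beta-lactamase; after 5 h with compound, cells received a B/G FRET substrate and fluorescence was read.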
SMILES,Potency [1],Potency [2],Potency [3],Potency [4],Potency [5],Potency [6],Potency [7],Potency [8],Potency [9],Potency [10],Potency [11],Potency [12],Potency [13],Potency [14],Potency [15],Potency [16],Potency [17],Potency [18]
CCCCN(CCCC)c1ccc(C(=O)c2ccccc2C(=O)O)c(O)c1,inactive,inactive,44.1 µM (active),62.2 µM (active),44.1 µM (active),44.1 µM (active),inactive,44.1 µM (active),–,–,–,–,–,–,–,–,–,–
O=S1(=O)CC(Cl)(Cl)C(Cl)(Cl)C1,inactive,13.7 µM (active),5.49 µM (active),–,–,3.89 µM (active),–,9.77 µM (active),4.33 µM (active),5.49 µM (active),inactive,1.74 µM (active),2.19 µM (active),–,–,–,–,–
C[n+]1cc2c3c(ccc2c2ccc4cc5c(cc4c21)OCO5)OCO3,6.68 µM (active),10.6 µM (active),1.3 µM (active),–,–,–,inactive,1.46 µM (active),0.92 µM (active),1.46 µM (active),–,–,0.58 µM (active),2.59 µM (active),–,–,–,–
O=CC=C(c1ccccc1)c1ccccc1,inactive,inactive,–,inactive,–,–,–,–,inactive,–,–,–,–,–,43.6 µM (active),inactive,inactive,–
CCCCN1C(=O)[C@@H]([C@H](O)C2CCCCC2)NC(=O)C12CCN(Cc1ccc(Oc3ccc(C(=O)O)cc3)cc1)CC2,inactive,8.63 µM (active),inactive,inactive,–,inactive,–,inactive,–,–,–,–,–,inactive,–,–,–,inactive
CCCCCCCCCOC(=O)c1ccc(O)cc1,inactive,inactive,–,24.2 µM (active),27.1 µM (active),24.2 µM (active),–,43 µM (active),60.3 µM (active),48.3 µM (active),–,–,17.1 µM (active),–,–,–,–,–
COc1cc(-c2nc(NC(=O)c3cc4cc(C)cc(C)c4n3CC(=O)O)sc2CCC2CCCCC2)c(OC)cc1Cl,inactive,inactive,8.96 µM (active),–,10 µM (active),–,–,14.2 µM (active),14.1 µM (active),12.7 µM (active),–,–,10 µM (active),–,–,–,–,–
CCCCCCCCCCCCc1ccc(O)cc1,inactive,inactive,19.5 µM (active),24.5 µM (active),–,–,–,43.6 µM (active),54.5 µM (active),34.7 µM (active),–,13.8 µM (active),12.3 µM (active),–,–,–,–,–
CCCCC(CC)COP(=O)(O)OCC(CC)CCCC (stereo not given),inactive,inactive,inactive,–,55 µM (active),inactive,inactive,inactive,61.1 µM (active),55 µM (active) and 43.6 µM (active),–,inactive,55 µM (active),–,–,–,–,–
CCCCCCCCCCCCCC[P+](CCCC)(CCCC)CCCC (tested in a mixture with another compound),inactive,inactive,0.277 µM (active),–,–,–,–,22 µM (active),19.4 µM (active),17.5 µM (active),inactive,inactive,inactive,inactive,–,inactive,–,–
CN(C)C(=O)C1(N2CCCCC2)CCN(CC[C@@]2(c3ccc(Cl)c(Cl)c3)CN(C(=O)c3ccccc3)CCO2)CC1,inactive,20.3 µM (active),16.2 µM (active),–,11.5 µM (active),16.2 µM (active),–,32.4 µM (active),20.3 µM (active),16.2 µM (active),inactive,–,20.4 µM (active),–,–,–,–,–
Cc1[nH]cnc1C[C@H]1CCc2c(C)c3ccccc3n2C1=O,inactive,inactive,19 µM (active),inactive,–,–,–,inactive,53.1 µM (active),–,inactive,–,inactive,inactive,–,–,inactive,–
O=C(Oc1cccc2cccnc12)c1ccccc1,inactive,inactive,inactive,–,3.35 µM (active),4.22 µM (active),–,8.41 µM (active),–,9.44 µM (active),–,inactive,3.76 µM (active),–,–,inactive,–,–
